Screens deposited in PubChem by National Center for Advancing Translational Sciences (NCATS).
A selection: hits, their analogues and other compounds. The true share with any hit is near 2.8%.
GLP1R cytotox: cytotoxicity in counter-screen for GLP-1R inverse agonists | Potency, µM (doses to about 38.3 µM), for the others: at the top dose activity change, negative = inhibition, actives largely listed as inhibitors | HEK293 cAMP-luciferase reporter cells, luminescence, 24 h | 0.13% of 410,000 active;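 also: loss of luciferase light is scored as toxicity; % is scaled to controls: 0 for no effect and ±100 for the full control effect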
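Step one: seed cells (200 cells/uL, DMEM with 10% Nu serum, 1% pen-strep). Step two: 12-hour incubation at 37 deg C. Step three: pin 23 nL compound, incubate 24 hr. Step four: add luciferase reagent, read luminescence 12 min later.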
GLP-1R agonist: activates the human GLP-1 receptor. 0.007% of 380,000 active. Potency, µM (series often up to 45.6 µM), for the others: at the highest dose activation, usual class: activators. HEK293 GLP-1R CRE-luciferase, luminescence, 4-6 h; cells express a hypersensitive GLP-1R form; also: % of control where 0% means no effect
Target sequence (P43220 whole entry, looked up): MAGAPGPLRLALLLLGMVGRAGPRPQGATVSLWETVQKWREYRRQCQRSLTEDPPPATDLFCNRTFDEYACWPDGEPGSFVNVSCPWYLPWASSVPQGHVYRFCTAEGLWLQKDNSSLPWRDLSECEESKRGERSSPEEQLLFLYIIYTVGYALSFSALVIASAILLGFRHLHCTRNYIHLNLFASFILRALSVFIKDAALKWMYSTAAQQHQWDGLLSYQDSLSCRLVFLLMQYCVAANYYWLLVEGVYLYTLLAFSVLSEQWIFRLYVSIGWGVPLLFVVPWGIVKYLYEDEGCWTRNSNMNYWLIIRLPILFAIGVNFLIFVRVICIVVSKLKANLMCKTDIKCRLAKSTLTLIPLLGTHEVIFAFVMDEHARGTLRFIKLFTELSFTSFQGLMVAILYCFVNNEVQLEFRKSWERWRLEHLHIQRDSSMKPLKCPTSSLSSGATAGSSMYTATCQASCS
BRCA1 expr up: increases BRCA1 expression. MCF7-BRCA1-FFLuc reporter, luminescence, 48 h; response scale: scaled: vehicle 0%, 10 µM genistein 100%. Potency, µM (top dose mostly 46.1 µM), for inactives: top-dose activation, hits mostly activators. 1.1% of 380,000 active. AID 624202; also: nearly all actives have a fitted effect of over 80% in size
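Cells: MCF7-BRCA1-FFLuc, 2000/well. Exposure: 48 h, 37 °C, 5% CO2. Read: luminescence, 15 min post-substrate. Controls: genistein 10 microM (maximal activation), DMSO (neutral).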
Mito fusion act: mitochondrial division inhibition or fusion activation; S. cerevisiae fusion-defective mutant growth rescue, CellTiterGlo 48 h; Potency, µM (titrated, usually from 46.1 µM), for the others: at the top dose growth rescue (activation), hits mostly activators; 0.23% of 320,000 active; AID 485298; also: % of control where 0% means no effect; nearly all actives have a fitted effect of over 45% in size
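Compounds are tested for their ability to restore growth of mitochondrial fusion-defective yeast strains at non-permissive 37C in YPEG medium over 48 hours. Viability is quantified by luciferase luminescence.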
GLP1R inv ag: acts as inverse agonist at human GLP-1 receptor; HEK293 GLP-1R CRE-luciferase, luminescence, 24 h; GLP-1R form is constitutively active; Potency, µM (series often up to 38.3 µM), for inactives: at the top dose activity change, negative = inhibition, most hits filed as inhibitors; 1.6% of 410,000 active; AID 624417; P43220; also: % is scaled to controls: 0 for no effect and ±100 for the full control effect; nearly all actives have a fitted effect of over 55% in size
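HEK293 cells stably co-expressing constitutively active GLP-1R and a cAMP-responsive luciferase reporter were seeded in DMEM with 10% Nu serum, given compounds after 12 h, and incubated 24 h at 37 deg C. Luminescence was then read.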
* hit, by the source's call; ? = inconclusive; . = no result shown; [ ] = another dose, or the depositor's remark. Calls follow the shape of the dose curve; as a rule, active = well fitted curve in the direction sought with a large enough effect; inconclusive = small, poorly fitted or top-dose-only effect, or another doubt; inactive = no such curve, though single readings can be large; an effect the other way counts as inactive or inconclusive. Potency is read from the fitted curve at half-maximal effect.

SMILES	GLP1R cytotox	GLP-1R agonist	BRCA1 expr up	Mito fusion act	GLP1R inv ag
CCN1CCN(C(=O)c2ccc3c(c2)c(C)c(C)n3Cc2ccccc2)CC1	-0.1%[7.66 µM]	-1.0%	9.9%	20.3%	-11.6%[7.66 µM]
O=C(OCc1ccccc1Cl)c1ccc(-n2cnnc2)cc1	-13.2%	1.0%	0.1%	-19.7%	8.9%
Cc1ccnc(NC(=O)c2cc(-c3ccc(Cl)s3)nc3ccccc23)c1	3.7%	6.3%	-0.6%	8.3%	7.94µM*
CC(=O)NCCNC(=O)c1ccc(CSc2ccc(Cl)cc2)cc1	-2.5%	10.1%	11.2µM*	-3.0%	0.3%
COc1cc(/C=C/CN2CCC(C(=O)NC(c3ccc(F)cc3)c3ccc4ccccc4n3)CC2)ccc1OC(C)=O (centres undefined)	?	-5.1%	-56.1%	.	10µM*
C(=N\n1cnnc1)/c1ccc(OCc2ccccc2)cc1	15.5%	1.5%	12.6µM*	1.3%	4.6%
CCOC(=O)c1cc2c(nc1NC(=S)NCc1ccccc1)CCCC2	4.9%	14.3%	4.47µM*	-2.2%	33.3%
CC(C)c1ccc2[nH]c3nc(SCC(=O)N4CCOCC4)nnc3c2c1	-17.0%	17.5%	11.2µM*	-1.6%	-6.3%
CN(C(=O)CSc1nc2ccc(NC(=O)c3ccccc3F)cc2s1)c1ccccc1	4.4%	.	0.0%	.	12.5%
CN(Cc1ccccc1)C(=O)COC(=O)c1ccc(-n2cnnn2)cc1	0.0%	-5.3%	-13.9%	0.3%	4.3%
Cc1cccc(NC(=O)NC(C)CCc2ccccc2)c1 (centres undefined)	-13.4%	12.0%	25.5%	12.2%	10µM*
Cc1nc2c(sc3nc(N4CCOCC4)c4c(c32)CC(C)(C)OC4)c(-c2ccc(Cl)cc2)c1C(=O)O	80.1%	10.5%	-64.8%	8.1%	4.47µM*
CN1CCCC1CCNc1ccc2c(=O)c3ccccc3oc2c1 (centres undefined)	252.7%	4.8%	12.6µM*	0.6%	?
Cc1sc2nc(CN(C(=O)c3cccs3)C3CCCC3)[nH]c(=O)c2c1C	?	-3.8%	-29.2%	26.0%	?
CCOC(=O)c1c(NC(=O)CN2CCN(C)CC2)sc(C(=O)Nc2ccccc2)c1C	-13.4%	17.5%	?	-1.6%	12.6µM*
O=C(O)c1cccc(NC(=S)NC(NC(=O)c2ccco2)C(Cl)(Cl)Cl)c1 (centres undefined)	1.3%	-1.4%	0.6%	0.3%	10.8%
COc1ccc(-c2csc(-c3cccnc3)n2)cc1C	5.9%	?	12.6µM*	0.4%	76.8%
Cc1coc2c(C)c3oc(=O)cc(-c4ccccc4)c3cc12	-9.3%	-0.4%	0.0%	.	0.2%
CS(=O)(=O)N1CCc2cc(C(=O)Nc3ccc(C(F)(F)F)cc3)ccc21	-18.2%	.	-29.4%	.	-13.8%
O=C(CN1CCC(O)(c2ccc3c(c2)OCO3)CC1)N1CCOCC1	6.1%	-0.3%	-2.5%	-1.3%	-6.2%
Cc1cc(N2CCN(S(=O)(=O)c3ccccc3)CC2)c2ccccc2n1	-18.1%	3.6%	-31.1%	5.5%	0.0%
Clc1ccc(OCCOCCN2CCc3ccccc3C2)c(Cl)c1	?	10.5%	-67.8%	-0.7%	11.2µM*
Cc1ccc(SC2=NS(=O)(=O)c3ccccc32)c(C)c1	.	.	12.2%	.	.
O=C(c1ccc(-c2ccccc2Cl)o1)N1CCN(c2ccccc2O)CC1	-11.6%	?	-45.0%	17.8µM*	?
COc1cccc2sc3cc(NCCCN4CCOCC4)ccc3c(=O)c12	0.0%	27.2%	10µM*	.	0.4%
Cc1c(C(=O)N(C)C2CCCCC2)sc2ncnc(N3CCN(c4ccccc4F)CC3)c12	-9.8%	-1.8%	0.0%	29.9%	12.6µM*
CC(C)(C)OC(=O)N[C@@H](Cc1ccccc1)c1nnc(S(=O)(=O)Cc2ccccc2)o1	.	.	.	-16.6%	.
COc1ccccc1CCC(=O)OCC(=O)NCc1ccc(OC)c(OC)c1	-2.6%	7.2%	1.7%	.	6.2%
COc1ccc(NC(=S)Nc2ncccc2C)cc1OC	-7.9%[7.66 µM]	15.7%	7.94µM*	5.8%	13.3%[7.66 µM]
CC1(C)Oc2ccc(C(=O)Nc3ccccc3F)cc2N(CC(=O)N2CCOCC2)C1=O	4.0%	6.8%	20.7%	-4.1%	11.8%
